Reference: PubChem BioAssay (Tox21)
Inconclusive results are not listed. Active and inactive are the calls of the source. Unless noted, calls come from the whole dose curve; as a rule, active = well fitted curve in the direction sought with a large enough effect in the repeat runs; inconclusive = weak or mixed curves; inactive = no such curve, though single readings can be large; an effect the other way counts as inactive or inconclusive.

Experiments:
[1] = qHTS assay for small molecule agonists of the p53 signaling pathway (AID 651631; calls by dose curve; note: nearly all actives have a fitted effect of over 15% in size)
Procedure, shortened: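 Fluorescence intensity from cleaved LiveBLAzer B/G substrate (2 h, room temperature) served as the signal. Beforehand, HCT-116 reporter cells bearing p53 response elements were treated 16 h at 37 °C with DMSO-dissolved compounds.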

[2] = qHTS assay for small molecules that induce genotoxicity in human embryonic kidney cells expressing luciferase-tagged ATAD5 (AID 651632); note: nearly all actives have a fitted effect of over 15% in size
Procedure, shortened: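 HEK293T cells carrying a luciferase reporter tagged to ATAD5 were exposed to compound or DMSO vehicle for 16 hr at 37C, 5% CO2. Amplite was added, and after 30 min at room temperature luciferase activity was read as a marker of ATAD5 induction.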

[3] = qHTS assay for small molecule agonists of the p53 signaling pathway - cell viability (AID 651633; calls by dose curve;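 note: p53RE-bla HCT reporter cells with a stable beta-lactamase p53 reporter; nearly all actives have a fitted effect of over 30% in size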)
Procedure, shortened: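 p53RE-bla cells were treated with compound for 16 hours at 37 C. Cytotoxicity was then measured as CellTiter-Glo luminescence after 30 min at room temperature.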

[4] = qHTS assay for small molecules that induce genotoxicity in human embryonic kidney cells expressing luciferase-tagged ATAD5 - cell viability (AID 651634; calls by dose curve; note: nearly all actives have a fitted effect of over 25% in size)
Procedure, shortened: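 HEK293T cells expressing luciferase-tagged ATAD5 were exposed to compound or DMSO for 15.5 hr at 37C, 5% CO2. Viability was then read as live-cell protease activity by CellTiter-Fluor fluorescence after 30 min at 37C.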

[5] = qHTS assay for small molecule disruptors of the mitochondrial membrane potential - cell viability (AID 720634; calls by dose curve;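 note: human HepG2 liver cancer cells; nearly all actives have a fitted effect of over 20% in size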)
Procedure, shortened: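 HepG2 cells seeded overnight at 37 C, then exposed to compound or DMSO for 1 hr at 37 C, 5% CO2. m-MPI dye added, then CellTiter-Glo for 30 min at room temperature; viability read as ATP luminescence.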

[6] = qHTS assay for small molecule disruptors of the mitochondrial membrane potential (AID 720635); note: potency is the fitted concentration of half-maximal effect
Procedure, shortened: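 HepG2 cells exposed to compound 1 hr at 37C, then Mito-MPS dye 30 min. Ratio read of aggregate (540/590 nm) versus monomer (490/535 nm) fluorescence.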

[7] = qHTS assay to test for compound auto fluorescence at 590 nm (red) in HepG2 cells (AID 720674)
Procedure, shortened: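 HepG2 cells, 2,000 per well in MEM with 10% FBS, attached overnight at 37 C, then got 23 nL compound or DMSO. After 1 hr at 37 C, 5% CO2, red fluorescence was read at 540/590 nm against Rose Bengal sodium as reference.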

[8] = qHTS assay to test for compound auto fluorescence at 460 nm (blue) in HEK293 cells (AID 720678)
Procedure, shortened: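 HEK293, 2,000 cells/well, 10% dialyzed FBS; attach 4-5 hr 37C; pin compound or DMSO; o/n 37C/5% CO2; fluorescence 405/460 nm; triamterene-equivalent units.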

[9] = qHTS assay to test for compound auto fluorescence at 590 nm (red) in HEK293 cells (AID 720679)
Procedure, shortened: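 Intensity at 540nm excitation and 590nm emission is reported as Rose Bengal sodium-equivalent autofluorescence. Measurements followed overnight exposure (37C, 5% CO2) of HEK293 cells, 2,000 per well, to 23 nL compound.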

[10] = qHTS assay to test for compound auto fluorescence at 535 nm (green) in HEK293 cells (AID 720680)
[11] = qHTS assay to test for compound auto fluorescence at 460 nm (blue) in HEK293 cell free culture (AID 720681)
Procedure, shortened: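 Compounds were added to cell-free DMEM with 10% FBS and fluorescence read directly. The blue channel used 405 nm excitation and 460 nm emission, with triamterene as the reference fluorophore.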

[12] = qHTS assay to test for compound auto fluorescence at 535 nm (green) in HEK293 cell free culture (AID 720682)
Procedure, shortened: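 Intrinsic compound fluorescence is measured in culture medium containing 10% FBS, with excitation at 485 nm and detection at 535 nm, referenced to fluorescein.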

[13] = qHTS assay to test for compound auto fluorescence at 590 nm (red) in HepG2 cell free culture (AID 720684)
Procedure, shortened: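 Compound was pinned into wells holding MEM with 10% FBS and no cells, and red fluorescence was read at Ex/Em 540/590 nm. Signal is expressed as auto fluorescence equivalency relative to Rose Bengal sodium.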

[14] = qHTS assay to test for compound auto fluorescence at 460 nm (blue) in HepG2 cell free culture (AID 720685)
Procedure, shortened: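 Compound (23 nL) or DMSO pinned into cell-free MEM with 10% FBS; blue fluorescence read at 405/460 nm excitation/emission, expressed as auto-fluorescence equivalency to triamterene.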

[15] = qHTS assay to test for compound auto fluorescence at 535 nm (green) in HepG2 cell free culture (AID 720686)
[16] = qHTS assay to test for compound auto fluorescence at 460 nm (blue) in HepG2 cells (AID 720687)
Procedure, shortened: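 HepG2 cells in MEM with 10% FBS, attached overnight at 37 C, were exposed to compound or DMSO for 1 hr at 37 C, 5% CO2. Blue fluorescence was read at 405/460 nm, with triamterene as reference fluorophore.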

[17] = target: Glucocorticoid receptor (Homo sapiens) (UniProt P04150); test: qHTS assay to identify small molecule agonists of the glucocorticoid receptor (GR) signaling pathway (AID 720691; active = well fitted activation curve with a large enough effect in the signal ratio in the repeat runs, not every such curve was filed as active; the % refers to the signal ratio); conditions: GR-bla HeLa, beta-lactamase reporter ratio, 18 h; activation: at 62.4 µM (top of the series) unless noted
Chain of Glucocorticoid receptor (Homo sapiens) (P04150 whole entry, looked up): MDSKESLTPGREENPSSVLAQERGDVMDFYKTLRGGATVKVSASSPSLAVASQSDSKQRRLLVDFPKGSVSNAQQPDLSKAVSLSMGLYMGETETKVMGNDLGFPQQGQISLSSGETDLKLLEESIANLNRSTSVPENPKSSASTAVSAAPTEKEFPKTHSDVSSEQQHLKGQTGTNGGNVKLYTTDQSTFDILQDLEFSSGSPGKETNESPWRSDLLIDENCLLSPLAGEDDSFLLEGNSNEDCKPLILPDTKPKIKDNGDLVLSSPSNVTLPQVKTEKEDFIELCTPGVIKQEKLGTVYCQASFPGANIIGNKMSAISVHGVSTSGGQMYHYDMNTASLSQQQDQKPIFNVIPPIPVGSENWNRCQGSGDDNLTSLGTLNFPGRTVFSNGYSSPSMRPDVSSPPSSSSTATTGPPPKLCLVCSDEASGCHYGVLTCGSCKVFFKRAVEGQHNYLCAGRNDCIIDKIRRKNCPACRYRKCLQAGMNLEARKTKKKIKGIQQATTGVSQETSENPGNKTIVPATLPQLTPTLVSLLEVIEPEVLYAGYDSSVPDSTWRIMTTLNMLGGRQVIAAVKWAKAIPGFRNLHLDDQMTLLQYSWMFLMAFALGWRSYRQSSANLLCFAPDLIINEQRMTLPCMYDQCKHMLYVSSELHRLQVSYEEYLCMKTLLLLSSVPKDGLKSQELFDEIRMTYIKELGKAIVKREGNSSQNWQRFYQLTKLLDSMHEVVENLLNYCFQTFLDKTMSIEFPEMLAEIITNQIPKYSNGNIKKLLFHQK
Procedure, shortened: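 GR-bla HeLa cells (beta-lactamase reporter under glucocorticoid response element) were plated 4 h at 37 C/5% CO2, given compounds in DMSO, and incubated 18 h at 37 C. LiveBLAzer B/G FRET substrate was added for 2 h at room temperature, then fluorescence intensity read.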

[18] = target: Glucocorticoid receptor (Homo sapiens) (UniProt P04150); test: qHTS assay to identify small molecule antagonists of the glucocorticoid receptor (GR) signaling pathway (AID 720692; active = well fitted inhibition curve with a large enough effect in the signal ratio in the repeat runs, not every such curve was filed as active; the % refers to the signal ratio)
Procedure, shortened: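 GR-bla HeLa cells (beta-lactamase reporter under glucocorticoid response element) were pre-plated 4 h at 37 C, treated with compounds plus 5 nM dexamethasone (final) for 18 h, then read by LiveBLAzer B/G FRET fluorescence after 2 h.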

[19] = qHTS assay to test for compound auto fluorescence at 535 nm (green) in HepG2 cells (AID 720675)
[20] = qHTS assay to test for compound auto fluorescence at 590 nm (red) in HEK293 cell free culture (AID 720683)
Procedure, shortened: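 Cell-free wells of DMEM with 10% FBS received compound, and intrinsic fluorescence was read at excitation/emission 540/590 nm. Values expressed as equivalence to Rose Bengal sodium.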
% is set by controls: 0 for no effect and ±100 for the full control effect.

C/C=C/C=C/CO
inactive: Potency [1] | Potency [2] | Potency [3] | Potency [4] | Potency [5] | Potency [6] | Potency [7] | outcome [8] | Potency [9] | outcome [10] | outcome [11] | outcome [12] | Potency [13] | outcome [14] | Potency [15] | outcome [16] | Potency [17] | Potency [18]

O=C(O)CNCC(=O)O
inactive: activation [1] -5.9% [at 8.3 µM] | activation [2] 0.678% [at 8.08 µM] | activity change, negative = cytotoxicity [3] 6.66% [at 8.08 µM] | activity, negative = cytotoxicity [4] 24.8% [at 8.08 µM] | activity change, negative = cytotoxicity [5] -5.3% [at 8.08 µM] | ratio activity, negative = MMP loss [6] 15% [at 8.08 µM] | fluorescence, relative to Rose Bengal [7] -0.419% [at 3.72 µM] | fluorescence, % of fluorescein control [19] -0.0488% [at 3.72 µM] | fluorescence, % of fluorescent control [9] -0.0175% [at 3.72 µM] | fluorescence, % of fluorescein [10] -0.0204% [at 3.72 µM] | fluorescence, % of fluorescent control [11] -0.259% [at 3.72 µM] | activity change [12] -0.144% [at 3.72 µM] | fluorescence, % of fluorescent control [20] -0.223% [at 3.72 µM] | fluorescence, % of Rose Bengal [13] -0.109% [at 3.72 µM] | fluorescence, % of fluorescein control [15] -0.0374% [at 3.72 µM] | fluorescence, % of fluorescent control [16] -0.0767% [at 3.72 µM] | activation [17] -1.96% [at 6.9 µM]

NCc1ccccc1Sc1ccccc1CO
inactive: Potency [1] | Potency [2] | Potency [3] | Potency [4] | Potency [5] | Potency [6] | Potency [7] | Potency [19] | outcome [8] | Potency [9] | outcome [10] | outcome [11] | outcome [12] | Potency [20] | Potency [13] | outcome [14] | Potency [15] | outcome [16]

O=CC1CC=CCC1 (stereo unspecified)
inactive: Potency [1] | Potency [2] | Potency [3] | Potency [4] | Potency [5] | Potency [6] | Potency [7] | Potency [19] | Potency [9] | outcome [10] | outcome [11] | outcome [12] | Potency [20] | Potency [13] | Potency [15]

CNC(=O)CN(CCN(CCN(CC(=O)[O-])CC(=O)NC)CC(=O)[O-])CC(=O)[O-].O.[Gd+3]
inactive: Potency [1] | Potency [2] | Potency [3] | Potency [4] | Potency [5] | Potency [6] | Potency [7] | Potency [19] | outcome [8] | Potency [9] | outcome [10] | outcome [11] | outcome [12] | Potency [20] | Potency [13] | outcome [14] | Potency [15] | Potency [17] | Potency [18]

CC1OC(=O)C(C)OC1=O (stereo unspecified)
inactive: Potency [1] | Potency [2] | Potency [3] | Potency [4] | Potency [5] | Potency [6] | Potency [7] | Potency [19] | outcome [8] | Potency [9] | outcome [10] | outcome [11] | outcome [12] | Potency [20] | Potency [13] | Potency [15] | outcome [16] | Potency [18]

COC(C)OC
inactive: Potency [1] | Potency [2] | Potency [3] | Potency [4] | Potency [5] | Potency [7] | Potency [19] | outcome [8] | Potency [9] | outcome [10] | outcome [11] | outcome [12] | Potency [20] | Potency [13] | outcome [14] | Potency [15] | Potency [17] | Potency [18]

CC(CC=O)c1ccccc1 (stereo unspecified)
inactive: Potency [1] | Potency [2] | Potency [3] | Potency [4] | Potency [5] | Potency [7] | Potency [19] | outcome [8] | Potency [9] | outcome [10] | outcome [11] | outcome [12] | Potency [13] | outcome [14] | outcome [16]
active: Potency [6] 54.5 µM

C=C1[C@H]2CC[C@@H]3[C@H]2C(C)(C)CCC[C@]13C
inactive: Potency [1] | Potency [2] | Potency [3] | Potency [4] | Potency [5] | Potency [7] | Potency [19] | outcome [8] | Potency [9] | outcome [10] | outcome [11] | outcome [12] | Potency [20] | Potency [13] | Potency [15] | outcome [16] | Potency [17] | Potency [18]

CC(C)(O)c1ccc(CNC(=O)c2cccnc2Oc2ccc(F)cc2)cc1
inactive: Potency [1] | Potency [2] | Potency [3] | Potency [4] | Potency [5] | Potency [6] | Potency [7] | Potency [19] | outcome [8] | Potency [9] | outcome [10] | outcome [11] | Potency [20] | outcome [14] | Potency [15] | outcome [16] | Potency [17] | Potency [18]

COc1ccc(C(=O)N2CCN(CC(=O)N3CCOCC3)CC2)cc1
inactive: Potency [1] | Potency [2] | Potency [3] | Potency [4] | Potency [5] | Potency [6] | Potency [7] | Potency [19] | outcome [8] | Potency [9] | outcome [10] | outcome [11] | outcome [12] | Potency [20] | Potency [13] | Potency [15] | outcome [16]

COc1cc2nc(N3CCN(C(=O)C4COc5ccccc5O4)CC3)nc(N)c2cc1OC (stereo unspecified)
inactive: Potency [1] | Potency [2] | Potency [3] | Potency [5] | Potency [6] | Potency [7] | outcome [8] | Potency [9] | outcome [10] | outcome [11] | outcome [12] | Potency [20] | Potency [13] | outcome [14] | outcome [16]

CC(C)CC(=O)C1C(=O)c2ccccc2C1=O
inactive: Potency [1] | Potency [2] | Potency [3] | Potency [4] | Potency [7] | Potency [19] | outcome [8] | Potency [9] | outcome [10] | outcome [11] | Potency [20] | Potency [13] | outcome [14] | Potency [15] | outcome [16] | Potency [17]
active: Potency [6] 4.33 µM

CCCCC
inactive: Potency [1] | Potency [2] | Potency [3] | Potency [4] | Potency [5] | Potency [7] | Potency [19] | outcome [8] | Potency [9] | outcome [10] | outcome [11] | outcome [12] | Potency [20] | Potency [13] | outcome [16] | Potency [17] | Potency [18]
